Test [1] is described as follows: A CellTox Green Cytotoxicity Assay to monitor cytotoxicity in HEK293 cells - 32 hour (AID 1224881). Also: nearly all actives have a fitted effect of over 40% in size. Also: potency is read from the fitted curve at half-maximal effect. In outline:
(§1)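 HEK293 cells premixed with CellTox Green dye were seeded at 600 cells/well and left 5 h at 37 C/5% CO2 before pin transfer of 23 nL compound in DMSO. Fluorescence from dye bound to dead-cell DNA was read during 40 h treatment.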

A short description of test [2]: A CellTox Green Cytotoxicity Assay to monitor cytotoxicity in HepG2 cells - 0 hour (AID 1224882). Also: nearly all actives have a fitted effect of over 35% in size. In outline: (§2)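 HepG2 cells were seeded together with the CellTox Green dye at 600 cells/well, left 5 h at 37 C/5% CO2, then given compounds in DMSO. Fluorescence from dye bound to dead-cell DNA was read repeatedly over 40 h of treatment at 37 C.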
A short description of test [3]: A CellTox Green Cytotoxicity Assay to monitor cytotoxicity in HepG2 cells - 32 hour (AID 1224883). Also: nearly all actives have a fitted effect of over 50% in size. Also: potency is read from the fitted curve at half-maximal effect. In outline: as §2
Test [4] in a line: A CellTox Green Cytotoxicity Assay to monitor cytotoxicity in HEK293 cells - 8 hour (AID 1224884). Also: nearly all actives have a fitted effect of over 35% in size. Also: potency is read from the fitted curve at half-maximal effect. In outline: as §1
Test [5] in a line: qHTS RealTime-Glo MT Cell Viability Assay in HEK293 cells - 8 hour (AID 1224887). Also: nearly all actives have a fitted effect of over 50% in size. Also: potency is read from the fitted curve at half-maximal effect. In outline:
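HEK293 cells mixed with RealTime-Glo reagents (NanoLuc plus cell-permeant prosubstrate) at 600 cells/well, preincubated 5 h at 37 C/5% CO2, then given 23 nL compound in DMSO. Nonlytic luminescence from viable cells was read at 0, 8, 16, 24, 32 and 40 h.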
A general note: Quantitative high-throughput screening tests each substance at several concentrations.

Test [6] is described as follows: A CellTox Green Cytotoxicity Assay to monitor cytotoxicity in HEK293 cells - 16 hour (AID 1224888). Also: nearly all actives have a fitted effect of over 35% in size. Also: potency is read from the fitted curve at half-maximal effect. In outline: as §1
A short description of test [7]: qHTS RealTime-Glo MT Cell Viability Assay in HepG2 cells - 0 hour (AID 1224889). Also: nearly all actives have a fitted effect of over 50% in size. Also: potency is read from the fitted curve at half-maximal effect. In outline: (§3)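 Cells + NanoLuc/prosubstrate dispensed (600 cells/well) → 5 h at 37 C/5% CO2 → compounds in DMSO transferred → 40 h incubation at 37 C, luminescence read at 0, 8, 16, 24, 32, 40 h.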
Test [8] in a line: A CellTox Green Cytotoxicity Assay to monitor cytotoxicity in HepG2 cells - 8 hour (AID 1224890). Also: nearly all actives have a fitted effect of over 45% in size. Also: potency is read from the fitted curve at half-maximal effect. In outline:
as §2

The nature of test [9]: qHTS assay to identify small molecule antagonists of the estrogen receptor alpha (ER-alpha) signaling pathway using the BG1 cell line in the presence of 0.1 nM 17-beta-estradiol - cell viability counter screen (AID 1259241). Also: nearly all actives have a fitted effect of over 40% in size. Also: potency is read from the fitted curve at half-maximal effect. In outline:
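Viability in VM7Luc4E2 cells after 22 hr compound exposure under 0.1 nM 17beta-estradiol stimulation, by CellTiter-Fluor.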

Test [10] in a line: qHTS assay to identify small molecule antagonists of the androgen receptor (AR) signaling pathway using the MDA cell line in the presence of 0.5 nM R1881 - cell viability counter screen (AID 1259242). Also: nearly all actives have a fitted effect of over 45% in size. Also: potency is read from the fitted curve at half-maximal effect. In outline: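 MDA-kb2 cells (human breast carcinoma, stably carrying MMTV-luciferase reporter) were exposed to compounds with 0.5 nM R1881 (final) for 16 hr at 37C, 0% CO2; viability then read as live-cell protease fluorescence (CellTiter-Fluor, 30 min) in the same wells.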

A short description of test [11]: qHTS assay to identify small molecule HDAC inhibitors (AID 1259364). Also: top concentration of the series differs between compounds; nearly all actives have a fitted effect of over 45% in size. In outline:
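Wild-type HCT-116 cells were plated overnight, exposed to compounds for 2 h at 37 °C, then given HDAC-Glo class I/II luminogenic reagent for 30 min at room temperature before luminescence was read.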

Test [12] in a line: qHTS assay to identify small molecule HDAC inhibitors - cell viability counter screen (AID 1259365). Also: series mostly up to about 92 µM; nearly all actives have a fitted effect of over 50% in size. In outline: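 Cytotoxicity was gauged in wild-type HCT-116 cells after a brief 2hr treatment with DMSO-dissolved compounds at 37C and 5% CO2, using CellTiter-Glo luminescence developed for 30min at room temperature.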
Test [13] can be described thus: qHTS assay to identify small molecule antagonists of the sonic hedgehog signaling (Shh) pathway - cell viability counter screen (AID 1259367). Also: nearly all actives have a fitted effect of over 55% in size. Also: potency is read from the fitted curve at half-maximal effect. In outline: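 NIH/3T3-derived Gli1-Luc reporter cells (2,000 per well) rested 4 hr at 37 C, then received DMSO compounds plus conditioned medium. After 23 hr of treatment, CellTiter-Fluor was added for 1 hr at 37C and fluorescence read.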

Test [14] is described as follows: qHTS assay to identify small molecule agonists of the sonic hedgehog signaling (Shh) pathway (AID 1259368; calls by dose curve; also: series mostly up to about 92 µM; nearly all actives have a fitted effect of over 15% in size). In outline: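 NIH/3T3-derived 3T3Gli1-Luc cells carrying a stably integrated Gli1 response element–firefly luciferase reporter were plated, left 4 hr at 37 C, then given compounds in DMSO for 24 hr. Luminescence was read 30 min after adding luciferase reagent.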

Test [15] in a line: qHTS RealTime-Glo MT Cell Viability Assay in HepG2 cells - 16 hour (AID 1224885). Also: nearly all actives have a fitted effect of over 50% in size. Also: potency is read from the fitted curve at half-maximal effect. In outline:
as §3

Test [16] has as its target Androgen receptor (Homo sapiens) (UniProt P10275). Briefly: qHTS assay to identify small molecule antagonists of the androgen receptor (AR) signaling pathway using the MDA cell line in the presence of 0.5 nM R1881 (AID 1259243). In outline: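 MDA-kb2 human breast carcinoma cells carrying an MMTV-luciferase reporter (AR- and GR-responsive) were plated, rested 5 hr at 37C, dosed with compounds, then stimulated with 0.5 nM R1881 (final) for 16 hr; luminescence was read after ONE-Glo.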

The target of test [17] is Estrogen receptor (Homo sapiens) (UniProt P03372). The experiment in a line: qHTS assay to identify small molecule antagonists of the estrogen receptor alpha (ER-alpha) signaling pathway using the BG1 cell line in the presence of 0.1 nM 17-beta-estradiol (AID 1259244). Also: nearly all actives have a fitted effect of over 50% in size. Also: potency is read from the fitted curve at half-maximal effect. In outline:
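VM7Luc4E2 cells (endogenous full-length ER-alpha, stable 4xERE-luciferase) were grown 5 days in phenol red-free medium with charcoal-stripped FBS, then exposed 22 h at 37C to compounds plus 0.1 nM (final) 17beta-estradiol; ONE-Glo luminescence read-out.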

Test [18] in a line: qHTS assay to identify small molecule phospholipidosis (PLD) inducers (AID 1259344; active = well fitted curve in the direction sought with a large enough effect; an effect the other way counts as inactive or inconclusive). In outline: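 HepG2 cells on collagen I, attached 4 h at 37 C, were co-treated with compound and LipidTOX Red dye for 24 h at 37 C, then fixed with paraformaldehyde plus Hoechst 33342 and imaged by high-content microscopy for phospholipid accumulation.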
Test [19] in a line: qHTS assay to identify small molecule agonists of the sonic hedgehog signaling (Shh) pathway - cell viability counter screen (AID 1259366). Also: nearly all actives have a fitted effect of over 50% in size. Also: potency is read from the fitted curve at half-maximal effect. In outline: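 Stable Gli1-Luc NIH/3T3 clone, 2,000 cells/well. Compound exposure 24hr at 37C. Read-out: CellTiter-Fluor fluorescence.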
Test [20] can be described thus: qHTS RealTime-Glo MT Cell Viability Assay in HEK293 cells - 24 hour (AID 1224886). Also: nearly all actives have a fitted effect of over 50% in size. Also: potency is read from the fitted curve at half-maximal effect. In outline: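 Tox21 10K qHTS, HEK293, 600 cells/well, RealTime-Glo reagent co-dispensed with cells; 5 h preincubation, compound by pintool, 37 C, luminescence at 0–40 h.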

Values joined by “and” are separate entries in the source; they are usually repeats but may differ in a detail not shown here. Equal values may be shown once. Inconclusive results are not listed. Active and inactive are the calls of the source. Unless noted, calls follow the shape of the dose curve; as a rule, active = well fitted curve in the direction sought with a large enough effect in the repeat runs; inconclusive = weak or mixed curves; inactive = no such curve, though single readings can be large; an effect the other way counts as inactive or inconclusive.

Chain of Androgen receptor (Homo sapiens) (P10275 whole entry, looked up): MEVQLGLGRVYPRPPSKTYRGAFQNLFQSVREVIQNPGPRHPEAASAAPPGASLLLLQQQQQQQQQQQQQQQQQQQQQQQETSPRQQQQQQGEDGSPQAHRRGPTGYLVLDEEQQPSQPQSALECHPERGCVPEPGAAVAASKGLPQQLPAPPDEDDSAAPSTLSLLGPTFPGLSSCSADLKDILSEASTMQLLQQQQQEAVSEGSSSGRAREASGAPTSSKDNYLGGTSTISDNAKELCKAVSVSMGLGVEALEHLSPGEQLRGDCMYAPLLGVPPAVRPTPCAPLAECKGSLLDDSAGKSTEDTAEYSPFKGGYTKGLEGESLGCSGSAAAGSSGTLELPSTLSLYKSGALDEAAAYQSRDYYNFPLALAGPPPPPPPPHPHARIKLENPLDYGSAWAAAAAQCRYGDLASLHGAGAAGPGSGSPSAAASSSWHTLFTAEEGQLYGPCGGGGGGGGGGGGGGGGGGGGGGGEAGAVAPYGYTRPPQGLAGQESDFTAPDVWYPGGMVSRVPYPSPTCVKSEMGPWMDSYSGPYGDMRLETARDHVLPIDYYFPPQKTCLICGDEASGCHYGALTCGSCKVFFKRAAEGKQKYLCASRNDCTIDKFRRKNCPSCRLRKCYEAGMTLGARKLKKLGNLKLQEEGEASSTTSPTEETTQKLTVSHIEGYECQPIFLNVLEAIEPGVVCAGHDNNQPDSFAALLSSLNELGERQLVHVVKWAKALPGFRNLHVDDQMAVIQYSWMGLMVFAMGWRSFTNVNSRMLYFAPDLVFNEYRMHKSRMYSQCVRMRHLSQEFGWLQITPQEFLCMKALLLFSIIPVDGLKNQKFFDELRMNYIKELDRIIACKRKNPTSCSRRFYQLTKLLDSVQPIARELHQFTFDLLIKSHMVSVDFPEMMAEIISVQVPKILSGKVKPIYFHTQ
Chain of Estrogen receptor (Homo sapiens) (P03372 whole entry, looked up): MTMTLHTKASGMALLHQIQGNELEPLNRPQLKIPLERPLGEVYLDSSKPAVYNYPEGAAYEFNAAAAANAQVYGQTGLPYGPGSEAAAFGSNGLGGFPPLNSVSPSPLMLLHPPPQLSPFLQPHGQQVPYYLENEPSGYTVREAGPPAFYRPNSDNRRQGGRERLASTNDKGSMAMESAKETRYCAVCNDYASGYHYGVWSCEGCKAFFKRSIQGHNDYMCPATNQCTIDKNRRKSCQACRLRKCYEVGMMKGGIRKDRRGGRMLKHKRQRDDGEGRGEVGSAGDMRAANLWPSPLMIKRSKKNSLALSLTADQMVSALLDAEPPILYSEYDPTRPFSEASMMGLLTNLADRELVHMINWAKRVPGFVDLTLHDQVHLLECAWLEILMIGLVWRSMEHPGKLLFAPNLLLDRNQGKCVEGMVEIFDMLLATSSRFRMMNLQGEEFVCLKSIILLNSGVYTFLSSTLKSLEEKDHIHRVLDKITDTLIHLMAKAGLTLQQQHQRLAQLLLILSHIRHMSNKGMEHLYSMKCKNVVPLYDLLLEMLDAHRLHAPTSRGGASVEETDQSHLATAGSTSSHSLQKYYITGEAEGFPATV

Take `CC1(C)[C@H](/C=C2\CCSC2=O)[C@@H]1C(=O)OCc1coc(Cc2ccccc2)c1`: the Potency entry in test [1], in [2], in [3], in [4], in [6] and in [7] was “inactive” each time. Further, the Potency entry in [8], in test [9], in [10], in [11], in [12] and in test [13] was “inactive” in each case. Further, the Potency entry in test [14] was “inactive”. Moreover, the Potency in test [5] is 38.9 µM (active).

`Fc1ccc(C(OCCN2CCN(CCCc3ccccc3)CC2)c2ccc(F)cc2)cc1`: the Potency in test [1] is 23.9 µM (active); in [3] it was 23.9 µM (active); in [4], 21.3 µM (active); in test [15] it was 23.9 µM (active); in [5] it was 16.9 µM (active); in test [8], 23.9 µM (active). Besides, the Potency in test [9] was 29.8 µM (active); in test [10], 23.7 µM (active); in [16], 8.41 µM (active); in test [17], 23.7 µM (active); in test [19] it was 18.8 µM (active); in test [13], 21.1 µM (active). Further, the Potency entry in test [2], in test [7], in [11], in test [12] and in test [14] was “inactive” in each case. For the same molecule, the outcome in test [18] was inactive.

As for `CO/N=C(/C1=NOCCO1)c1ccccc1Oc1ncnc(Oc2ccccc2Cl)c1F`, the Potency result in test [1], in test [2], in test [3], in test [4], in [20] and in test [5] was “inactive” throughout. Further, the Potency entry in test [6], in [7], in test [8], in [12], in [13] and in test [14] was “inactive” throughout. Also, the Potency in test [10] was 17.2 µM (active); in test [17], 4.85 µM (active).

As for `O=C1C(Cl)=C(Cl)C(=O)C(Cl)=C1Cl`, the Potency was 21.8 µM (active) and 21.9 µM (active) in test [1]; 21.8 µM (active) and 19.5 µM (active) in [3]; 24.5 µM (active) and 21.9 µM (active) in [20]; 21.8 µM (active) in test [5]; 9.74 µM (active) and 12.3 µM (active) in test [7]; 21.9 µM (active) in [8]. Also, the Potency in test [10] is 48.4 µM (active); in test [16], 27.2 µM (active) and 24.3 µM (active); in [19], 24.2 µM (active) and 24.3 µM (active); in test [13], 60.9 µM (active) and 24.3 µM (active). The Potency result in test [2], in test [4], in test [9], in test [17], in [11] and in [14] was “inactive” in each case.

As to `CC(C)(C)c1ccc(OP(=O)(Oc2ccccc2)Oc2ccccc2)cc1`, the Potency entry in [1], in test [2], in test [3], in [4], in [15] and in test [6] was “inactive” in each case. Also, the Potency entry in test [7], in test [8], in [9], in test [10], in [17] and in test [19] was “inactive” in each case. The Potency result in test [13] and in test [14] was “inactive” throughout.

On to `CNN`, for which the Potency result in test [1], in test [2], in test [3], in [4], in test [15] and in test [5] was “inactive” in each case. The Potency entry in [7], in test [8], in test [9], in [10], in [11] and in test [12] was “inactive” each time. For the same molecule, the Potency entry in [19], in test [13] and in test [14] was “inactive” in each case.

Take `COC(=O)N(OC)c1ccccc1COc1ccn(-c2ccc(Cl)cc2)n1`: the Potency result in test [1], in [2], in test [3], in test [4], in test [15] and in [6] was “inactive” in each case. Also, the Potency result in test [7], in test [8], in test [11], in [12], in test [19] and in [13] was “inactive” in each case. Moreover, the Potency result in test [14] is “inactive”. Further, the figures for the Potency in [10] and in test [17] were 2.17 µM (active) and 0.686 µM (active), respectively.

As for `Brc1ccc(Oc2ccc(Br)cc2Br)c(Br)c1`, the Potency result in test [1], in test [2], in test [3], in test [4], in test [15] and in test [6] was “inactive” throughout. In addition, the Potency result in [7], in [8], in test [9], in test [10], in test [17] and in test [12] was “inactive” each time. The Potency result in test [19], in test [13] and in test [14] was “inactive” each time.

`CC(C)=CCN1CC[C@@]2(C)c3cc(O)ccc3C[C@@H]1[C@@H]2C`: the Potency result in test [1], in test [2], in test [3], in test [4], in [15] and in test [5] was “inactive” throughout. For the same molecule, the Potency result in [7], in test [8], in test [10], in [17], in [11] and in test [12] was “inactive” in each case. Also, the Potency entry in test [19], in [13] and in test [14] was “inactive” throughout. Moreover, the call in test [18] was inactive.

As for `CCC1COC(Cn2cncn2)(c2ccc(Cl)cc2Cl)O1` (stereo not given), the Potency result in [1], in [2], in test [3], in [4], in test [15] and in [5] was “inactive” each time. Besides, the Potency entry in [6], in test [7], in [8], in test [9], in test [10] and in test [12] was “inactive” in each case. Further, the Potency entry in test [19], in test [13] and in test [14] was “inactive” throughout.

Take `CCOP(=O)(Sc1ccccc1)Sc1ccccc1`: the Potency result in test [1], in [2], in [3], in [4], in [15] and in test [5] was “inactive” each time. For the same molecule, the Potency result in [7], in test [8], in test [9], in test [10], in test [17] and in [11] was “inactive” each time. Moreover, the Potency result in [12], in test [19], in test [13] and in test [14] was “inactive” each time.

`CCCCCCCc1ccc(O)cc1`: the Potency was 43.6 µM (active) in test [1]; 21.9 µM (active) in test [3]; 12.3 µM (active) in test [20]; 6.17 µM (active) in test [5]; 43.6 µM (active) in [6]; 24.5 µM (active) in test [8]. The Potency in [16] was 27.3 µM (active). Moreover, the Potency entry in test [2], in test [15], in [7], in [9], in test [10] and in [17] was “inactive” each time. Besides, the Potency result in test [11], in test [19] and in test [14] was “inactive” throughout.

Turning to `CC(C)N(C(=O)CCl)c1ccccc1`, the Potency result in test [1], in [2], in test [4], in test [5], in test [6] and in [7] was “inactive” throughout. Moreover, the Potency result in test [8], in test [9], in [11], in test [12] and in test [14] was “inactive” throughout. Moreover, the Potency is 49 µM (active) in [3]; 49 µM (active) in test [20]; 19.3 µM (active) in test [16]; 27.3 µM (active) and 54.5 µM (active) in test [17]; 30.6 µM (active) and 24.3 µM (active) in [13].

For the origin of these results see PubChem BioAssay (Tox21).
